This is an account of results in PubChem BioAssay AID2314 (National Center for Advancing Translational Sciences (NCATS), 2010).

The whole screen tested about 300,000 compounds, of which about 37,000 (12%) were called active. Rule as the data show it: active = max response mostly above about 13% (no sharp cut-off); inactive = mostly below about 14%. Only a selection was taken, and actives are over-represented in it overall.

The experiment can be described thus: Cycloheximide Counterscreen for Small Molecule Inhibitors of Shiga Toxin. Also: read at 38.3 µM for the half of the compounds with a filed dose; 0% is about no effect. The following applies: cell reporter, cycloheximide protein synthesis inhibition counterscreen; active compounds read high.
As to `Cc1cccc(C(=O)N2CCC(c3nc4ccccc4s3)CC2)c1`, the max response is -3.16% (inactive).

On to `N#Cc1c(-c2ccccc2)cc(-c2ccccc2)nc1SCC(=O)O`, for which the max response is -2.46% (inactive).

As to `O=C(NCc1ccco1)c1ccc(Cn2c(=O)c3sccc3n(Cc3ccc(F)cc3)c2=O)cc1`, the max response is 0.924% (inactive).

On to `COc1ccccc1N1CCN(S(=O)(=O)c2ccc(Cl)cc2)CC1`, for which the max response is -4.44% (inactive).

As to `COc1ccc(Br)cc1C1C2C=CCC(C)C2C(=O)N1Cc1ccccc1` (configuration not stated), the max response was 2.32% (inactive).

In the case of `COC(=O)/C=C\C(=O)Nc1cccc([N+](=O)[O-])c1`, the max response is 58% (active).

With `O=C1CC(c2ccccc2)=NN1c1ccc([N+](=O)[O-])cc1`, the max response is 17.2% (active).

With `CS(=O)(=O)n1nc(-c2ccccc2)nc1NCc1ccco1`, the max response was 13.9% (inactive).

Take `COc1cc(C(=O)NNC(=O)c2ccc(S(=O)(=O)N3CCCCC3)cc2)cc(OC)c1OC`: the max response was -1.13% (inactive).

On to `Cc1ccc(-c2c3c(=O)n(C)c(=O)n(C)c3cn2-n2cnnc2)cc1`, for which the max response was 0.742% (inactive).

With `CC1CCN(C(=O)Cn2nnnc2CN2CCOCC2)CC1`, the max response is -2.13% (inactive).

For the compound `O=C(/C=C/c1ccccc1)c1ccoc1`, the max response was 40.4% (active).

Take `Cc1ccc2nc(NC(=O)C3CCN(S(=O)(=O)c4ccc5c(c4)oc(=O)n5C)CC3)sc2c1`: the max response was -6.17% (inactive).

With `NC1=NN(c2cccc(C(=O)O)c2)C(=O)C1`, the max response was 131% (active).

With `CC(NC(=O)Cn1cc(C(F)(F)F)cc(Cl)c1=O)c1ccccc1` (configuration not stated), the max response was 11.8% (inactive).

Consider `Cc1cc(C(=O)NC2CCN(Cc3ccccc3)CC2)n[nH]1`, for which the max response was -5.5% (inactive).

For the compound `COc1ccc(C2CC(c3ccccc3)=NN2C(=O)COC(=O)COc2ccccc2)cc1` (configuration not stated), the max response is 2.88% (inactive).

Consider `S=C(Nc1cccc(Cl)c1)Nc1ccc2c(c1)OCCO2`, for which the max response was 42.2% (active).

`CCC(=O)Nc1nnc(S(=O)(=O)N2CCCc3ccccc32)s1`: the max response was 1.29% (inactive).

For `O=S(=O)(Nc1ccc2[nH]ncc2c1)c1ccccc1Cl`, the max response was -3.76% (inactive).

In the case of `Cc1ccc2[nH]c(=O)c(CC(=O)O)c(-c3ccccc3)c2c1`, the max response was -1.3% (inactive).

As to `CCOC(=O)N1CCN(Cc2nc(N)nc(Nc3ccc(C)cc3)n2)CC1`, the max response is 5.78% (inactive).

In the case of `CCOc1ccc(NC(=O)C/C(C)=N/NC(=O)Cc2cccs2)cc1`, the max response is 11.9% (inactive).

On to `Cc1ccc(C(=O)OCC(=O)NC(=O)Cc2ccccc2)c(O)c1`, for which the max response was 4.77% (inactive).

Consider `CC(=O)N/N=C(\C)c1ccc(Br)cc1Br`, for which the max response is -2.79% (inactive).

Regarding `O=C(O)CCn1c(Cc2ccccc2)nc2ccccc21`, the max response is -1.08% (inactive).

In the case of `COC(=O)c1ccc(/C=N/NC(=O)C(=O)N2CCCCCC2)cc1`, the max response was -2.86% (inactive).
